Screens deposited in PubChem by National Center for Advancing Translational Sciences (NCATS).
Sampled rows, rich in hits. Any-hit rate of the full collection: about 5.7%.
Gal4-VP16 FLuc: inhibits Gal4-VP16 luciferase reporter, ROR gamma counter-screen; Drosophila S2 Gal4-VP16 UAS-luciferase, luminescence, 20 h; Potency, µM (top dose mostly 53.6 µM), usual class: inhibitors; 3.5% of 310,000 active; AID 2546;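 further: Gal4-VP16 expression switched on by copper sulfate through the metallothionein promoter; nearly all actives have a fitted effect of over 50% in size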
B2AR arrestin: recruits beta-arrestin to the human beta2-adrenergic receptor. beta-arrestin recruitment to beta2AR, cell-based reporter. Potency, µM (titrated, usually from 46.1 µM), actives largely listed as activators. P07550. AID 492947. 0.02% of 330,000 active; further: nearly all actives have a fitted effect of over 65% in size
Target sequence (P07550 whole entry, looked up): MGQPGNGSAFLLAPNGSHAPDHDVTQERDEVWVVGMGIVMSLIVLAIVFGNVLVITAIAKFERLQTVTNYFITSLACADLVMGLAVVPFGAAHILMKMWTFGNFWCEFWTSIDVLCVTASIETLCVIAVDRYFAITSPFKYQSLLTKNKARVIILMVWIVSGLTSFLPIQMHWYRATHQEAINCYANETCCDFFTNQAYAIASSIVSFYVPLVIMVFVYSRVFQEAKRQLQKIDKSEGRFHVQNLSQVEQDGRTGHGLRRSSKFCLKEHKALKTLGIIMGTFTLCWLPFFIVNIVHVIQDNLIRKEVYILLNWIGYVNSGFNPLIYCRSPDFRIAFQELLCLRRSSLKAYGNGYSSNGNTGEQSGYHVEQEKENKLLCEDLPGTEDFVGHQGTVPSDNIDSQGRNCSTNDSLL
NPSR antag: blocks cAMP signaling of the human neuropeptide S receptor. 1% of 220,000 active. Q6W5P4. CHO-NPSR cells, cAMP TR-FRET, antagonist mode. Potency, µM (titrated, usually from 38.3 µM), actives largely listed as inhibitors; further: nearly all actives have a fitted effect of over 50% in size
Target sequence (Q6W5P4 whole entry, looked up): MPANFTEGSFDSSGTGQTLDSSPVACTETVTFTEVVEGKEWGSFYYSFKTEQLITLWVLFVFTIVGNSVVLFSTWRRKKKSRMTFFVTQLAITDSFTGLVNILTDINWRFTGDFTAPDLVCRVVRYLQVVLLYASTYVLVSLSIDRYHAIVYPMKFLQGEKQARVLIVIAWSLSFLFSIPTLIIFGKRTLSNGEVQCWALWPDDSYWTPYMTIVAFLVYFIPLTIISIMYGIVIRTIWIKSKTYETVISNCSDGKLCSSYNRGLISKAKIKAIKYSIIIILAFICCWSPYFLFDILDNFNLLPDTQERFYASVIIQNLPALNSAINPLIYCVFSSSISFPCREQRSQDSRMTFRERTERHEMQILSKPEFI
RORgamma inh: ROR gamma (mouse) transcription inhibition; P51450; Potency, µM (highest dose often 53.6 µM), most hits filed as inhibitors; Drosophila S2 Gal4-RORgamma UAS-luciferase reporter, 20 h; 5.4% of 310,000 active; further: nearly all actives have a fitted effect of over 60% in size
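Read-out: Photinus luciferase luminescence; inhibitors lower reporter signal. Insect Schneider cells with Gal4-ROR gamma fusion under metallothionein promoter, UAS reporter; 700 uM final copper sulfate induction, 20 hr, ambient temperature.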
Large screens that a line does not name were inactive. The call rests on the fitted dose curve; in most records, active means well fitted curve in the direction sought with a large enough effect; inconclusive means small, poorly fitted or top-dose-only effect, or another doubt; inactive means no such curve, though single readings can be large; an effect the other way counts as inactive or inconclusive.

CCCCCCCCCCCCC[N+](C)(C)Cc1ccccc1	Gal4-VP16 FLuc 8.9µM, RORgamma inh inconclusive (no result: B2AR arrestin, NPSR antag)
COCCNC(=S)NN=C1CCCCCC1	Gal4-VP16 FLuc 6.31µM, B2AR arrestin inconclusive, RORgamma inh 2µM
O=C(NC(=S)N1CCN(C2CCCCC2)CC1)c1ccccc1	Gal4-VP16 FLuc 3.2µM, RORgamma inh 0.89µM
COc1cccc(/C=N/NC(=O)CCc2ccccc2)c1	none
CCN(CC)CCCC(C)n1c(-c2ccccc2)nc2c(NCc3ccccc3)nc(C)nc21 (stereo not drawn)	RORgamma inh inconclusive (no result: B2AR arrestin, NPSR antag)
COc1ccc(C(=O)N/C(=C/c2cccs2)c2nc3ccccc3[nH]2)cc1OC	Gal4-VP16 FLuc inconclusive
O=C(CSc1n[nH]c(-c2cccs2)n1)N1CCCc2ccccc21	RORgamma inh inconclusive
CCc1cc(=O)oc2cc3occ(-c4ccc(OC)c(F)c4)c3cc12	Gal4-VP16 FLuc 12.6µM, RORgamma inh inconclusive
Cc1ccc2[nH]c3c(=O)n(N)c(C)nc3c2c1	none
COc1ccc(NC(=S)Nc2cc(C)ccn2)c(OC)c1	Gal4-VP16 FLuc 3.16µM, RORgamma inh 6.31µM
Cn1cccc1/C=C(/C#N)c1ccc(F)cc1	none
NC1=NCC2c3ccccc3Cc3ccccc3N12 (stereo not drawn)	none (no result: B2AR arrestin, NPSR antag)
CCn1nc(NC(=O)c2ccccn2)c2cc3cccc(C)c3nc21	Gal4-VP16 FLuc 3.98µM, RORgamma inh 3.16µM
Clc1nccnc1N/N=C/c1ccc(Br)cc1	Gal4-VP16 FLuc inconclusive, RORgamma inh 4.5µM (no result: NPSR antag)
CCNc1nc(NCC)n2c(SCC(=O)Nc3ccc(C)cc3Br)nnc2n1	none (no result: Gal4-VP16 FLuc, NPSR antag, RORgamma inh)
CC1(C)CCC[C@@](C)([C@H]2CC[C@]3(C)[C@@H]2[C@H](O)CC2[C@@]4(C)CC[C@H](O)C(C)(C)[C@@H]4[C@@H](O)C[C@]23C)O1 (stereo partly drawn)	RORgamma inh inconclusive (no result: B2AR arrestin, NPSR antag)
CC(c1ccccc1)n1c(-c2ccccc2F)n[nH]c1=S (stereo not drawn)	Gal4-VP16 FLuc 6.3µM, RORgamma inh 7.1µM (no result: NPSR antag)
CN(CC(=O)NCc1ccc2c(c1)OCO2)S(=O)(=O)c1ccc(F)cc1	none (no result: NPSR antag)
CCCCC#Cc1nc(N)c2ncn([C@@H]3O[C@H](C(=O)NCC)[C@@H](O)[C@H]3O)c2n1	none (no result: Gal4-VP16 FLuc, B2AR arrestin, RORgamma inh)
S=C(NCCC1=CCCCC1)NCc1ccco1	Gal4-VP16 FLuc inconclusive, RORgamma inh 7.1µM
Nc1ccc(-c2nc3ccc(-c4nc5ccccc5o4)cc3[nH]2)cc1	none
c1ccc(COc2cncc(-c3cccnc3)c2)cc1	none (no result: Gal4-VP16 FLuc, NPSR antag, RORgamma inh)
Cc1ccc(C(C)C)c2oc(=O)cc(-c3ccc(-c4ccc(C(F)(F)F)cc4)cc3)c12	none (no result: NPSR antag)
CCCCC/C=C\C\C=C/C=C/C=C/[C@@H](SCC(NC(C)=O)C(=O)O)[C@@H](O)CCCC(=O)O (stereo partly drawn)	none (no result: B2AR arrestin, NPSR antag)
COc1ccc(/C=C/C(=O)c2ccc(C)c([N+](=O)[O-])c2)cc1O	Gal4-VP16 FLuc 16µM
Cn1c(CCc2ccccc2)n[nH]c1=S	RORgamma inh 13µM
Cc1cccc(OCCn2c(S(=O)(=O)O)nc3ccccc32)c1	none
COC(=O)C1(C(C)=O)CC2=CC[C@@H]3C(=O)N(c4ccccc4)C(=O)[C@@H]3[C@@H]2Cc2ccccc2[C@@H]1C[N+](=O)[O-] (stereo partly drawn)	none (no result: B2AR arrestin, NPSR antag)
Cc1ccn2c(=O)nc(SCC(=O)N3CCCC3)nc2c1	none (no result: Gal4-VP16 FLuc, NPSR antag, RORgamma inh)
Cn1cccc1C(=O)N1CCC2(CC1)CCN(c1ccncc1)CC2	none (no result: B2AR arrestin, NPSR antag)
CNC(=S)NCCCCc1cnc[nH]1	none (no result: B2AR arrestin, NPSR antag)
CC(C)(C)NC(=O)C(c1ccncc1)N(Cc1ccco1)C(=O)c1ccc(-c2ccccc2)[nH]1 (stereo not drawn)	Gal4-VP16 FLuc 18µM, RORgamma inh 7.1µM
COc1ccc(NC(=S)N2CCCN(Cc3cccc(Cl)c3)C2)cc1	RORgamma inh 12.6µM
CCc1cccc(C)c1NC(=S)NCc1ccc2[nH]c(C)cc2c1	Gal4-VP16 FLuc 10µM, RORgamma inh 4µM
CC(=O)c1sc(NC(=O)CCS(=O)(=O)c2ccccc2)nc1C	Gal4-VP16 FLuc inconclusive, RORgamma inh 13µM (no result: NPSR antag)
CCOC(=O)N1CCN(Cc2ccc(O)c3ncccc23)CC1	Gal4-VP16 FLuc 5µM, RORgamma inh 2.5µM
O=C(CSc1nc(-c2ccco2)cc(C(F)(F)F)n1)Nc1ccc(C(=O)N2CCCCC2)cc1	Gal4-VP16 FLuc 4.47µM, RORgamma inh inconclusive
O=C(NNC(=S)Nc1ccccc1)c1cc(Br)ccc1Cl	RORgamma inh 0.794µM (no result: NPSR antag)
O=S(=O)(Nc1ccc(-n2cccc2)cc1)c1ccc(Cl)cc1Cl	Gal4-VP16 FLuc 14µM, RORgamma inh 20µM
Cn1c(=O)c(C#N)c(-c2ccc(F)cc2)c2cc(C(=O)c3cc(Cl)cc(Cl)c3O)cnc21	Gal4-VP16 FLuc 17.8µM
CC(C)C[C@H](NC(=O)c1[nH]cnc1C(=O)N[C@H](C)c1ccccc1)C(=O)OC(C)(C)C	Gal4-VP16 FLuc 5.6µM, NPSR antag inconclusive, RORgamma inh 5µM
CCN(CC)C(=O)CC(c1ccc(OC)cc1)c1c(OC)cc(OC)c2c(-c3ccccc3)cc(=O)oc12 (stereo not drawn)	RORgamma inh inconclusive (no result: B2AR arrestin, NPSR antag)
NC(=S)Nc1ccc(Cl)c(Cl)c1	none
COc1ccc(NC(=O)C/C(C)=N/NC(=O)c2cccs2)c([N+](=O)[O-])c1	Gal4-VP16 FLuc 18µM, RORgamma inh 20µM (no result: NPSR antag)
O=[N+]([O-])c1ccc(/C=C/C2=NN(c3ccccc3)C(c3ccco3)C2)cc1 (stereo not drawn)	Gal4-VP16 FLuc 20µM, RORgamma inh inconclusive
CC(C)C(=O)Nc1nnc(NC(=S)Nc2ccccc2)s1	Gal4-VP16 FLuc 2.8µM, RORgamma inh 0.56µM
Cc1ccc(C(=O)CC(=O)COc2ccc(Cl)cc2C)cc1	Gal4-VP16 FLuc 4.47µM, RORgamma inh 10µM
c1ccc(NCc2nc3ccccc3n2CCOc2ccccc2)cc1	Gal4-VP16 FLuc inconclusive, RORgamma inh 13µM
CCN(C(=O)c1c(-c2ccccc2Cl)noc1C)C1CCCCC1	none (no result: NPSR antag)
Cn1c(=N)n(CC(=O)C(C)(C)C)c2ccccc21	Gal4-VP16 FLuc inconclusive, RORgamma inh 11.2µM
S=c1[nH]nc(-c2cc(-c3ccccc3)n[nH]2)n1/N=C/c1ccccc1	none
CNC(=O)COC(=O)c1cc(-c2ccccc2)nn1-c1ccccc1	none
CCOC(=O)C1=NN(C(=O)COc2ccccc2)C(O)(c2ccc(Cl)cc2)C1 (stereo not drawn)	Gal4-VP16 FLuc 11.2µM, RORgamma inh 3.55µM
COc1ccc(-c2nnc(NC(=O)C3=COCCO3)o2)cc1	Gal4-VP16 FLuc 2.82µM, RORgamma inh 3.55µM
CCNC(=S)NNc1nc(N2CCOCC2)nc(N2CCOCC2)n1	none
CN(C)S(=O)(=O)c1ccc(NC(=S)NC(=O)c2ccc(Br)o2)cc1	Gal4-VP16 FLuc inconclusive, RORgamma inh 11.2µM
CCc1cc(=O)oc2c3c(cc(OCC(=O)NCCCOC)c12)OC(C)(C)CC3	none (no result: NPSR antag)
O=C(N/N=C/c1ccsc1)c1ccccn1	none
CCCN(CCC)S(=O)(=O)c1ccc(NC(=O)COc2ccccc2)cc1	NPSR antag inconclusive
ON/C=N/C(=S)Nc1ncc(C(F)(F)F)cc1Cl	Gal4-VP16 FLuc inconclusive, RORgamma inh 1.58µM
CCc1ccc(C(=O)/C=C/Nc2ccc(S(=O)(=O)Nc3onc(C)c3C)cc2)cc1	Gal4-VP16 FLuc 16µM, RORgamma inh inconclusive
COc1cc(Cl)c(C)cc1NC(=O)CC1CCCC1	none (no result: NPSR antag)
CC(=O)c1c(O)cccc1O	RORgamma inh inconclusive (no result: B2AR arrestin, NPSR antag)
COc1cc(C(=O)OC2CC[C@]3(C)C4CCC5[C@]6(O)CC(O)[C@]7(O)C(CN8CC(C)CCC8[C@]7(C)O)[C@]6(O)C[C@@]53O[C@]24O)cc(OC)c1OC (stereo partly drawn)	none (no result: B2AR arrestin, NPSR antag)
O=C(O/N=C1/CCSc2ccccc21)c1ccccc1	none
CCCCCCCCCCCCCCCCCCCCCCCCCCCCCC	none (no result: B2AR arrestin, NPSR antag)
O=C(CCCOc1ccccc1)Nc1nc2ccccc2[nH]1	RORgamma inh 7.08µM
O=C(NCC(=O)N1CCN(C/C=C/c2ccccc2)CC1)c1ccc(Br)cc1	none (no result: Gal4-VP16 FLuc, NPSR antag, RORgamma inh)
CNC(=O)c1cc2cc(OC)ccc2oc1=O	none
